{
  "source": "the supplement of paper PMC10338343",
  "note": "± gives the standard deviation.",
  "data": [
    {"test_system": "MILI (PIWIL2) piRISC loaded with piRNA #1 (26 nt)", "assay": "pre-steady-state target cleavage rate (min^-1); guide: piRNA #1 5'p-UGAGGUAGUAGGUUGUAUAGUAUCCA; MIWI and MILI are mouse PIWI proteins and EfPiwi is from a freshwater sponge; tags in brackets are library labels; higher = faster piRNA-guided slicing of the target", "conditions": "auxiliary factor: 500 nM mouse GTSF1", "outline": "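With or without 500 nM GTSF1 partner protein, 1 nM active affinity-purified piRISC carrying one synthetic guide was mixed with 0.1 nM transcribed, DNA-blocked target RNA library in HEPES–potassium acetate buffer at 33 °C for 0–8 or 0–960 min. Uncleaved targets were sequenced and normalised to depth and to weakly complementary targets, three trials were pooled, and k3 was capped at 0.0001 min^-1. The pre-steady-state cleavage rate came from a burst-and-steady-state fit.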", "values": [
      {"sequence": "GGAGACCUAUGAUAUGUACCUACACCUCA", "pre-steady-state target cleavage rate": "< 0.0001"},
      {"sequence": "GGAGACCUAUCUAUACAACCUACCACCUCA", "pre-steady-state target cleavage rate": "0.0927 ± 0.018"},
      {"sequence": "GGAGACCAUACUAAACAACCUACUAGCUCA", "pre-steady-state target cleavage rate": "0.165 ± 0.03"},
      {"sequence": "GGAGACCUAUCUAAACAACCUACUAGCUCA", "pre-steady-state target cleavage rate": "0.0571 ± 0.011"},
      {"sequence": "GGAGACCAUACUUAUACAACCUACUACCUCA", "pre-steady-state target cleavage rate": "0.132 ± 0.016"},
      {"sequence": "GGAGACCAUACUAUACAUGCUACUACCUCA", "pre-steady-state target cleavage rate": "0.0704 ± 0.01"},
      {"sequence": "GGAGACCUAUGAUAUGUUUCUACUACCUCA", "pre-steady-state target cleavage rate": "< 0.0001"},
      {"sequence": "GGAGACCUAUGUAUACAAACUACUACCUCA", "pre-steady-state target cleavage rate": "0.111 ± 0.012"},
      {"sequence": "GGAGACCUAUGAUUACAACCUACUACACUCA", "pre-steady-state target cleavage rate": "0.00616 ± 0.0025"},
      {"sequence": "GGAGAGGAUACUAUUGAACCUACUACCUCA", "pre-steady-state target cleavage rate": "0.124 ± 0.011"},
      {"sequence": "GGAGACCUAUGAAUACUACCUACUAGCUCA", "pre-steady-state target cleavage rate": "0.00378 ± 0.0025"},
      {"sequence": "GGAGACCAUUGAAUACAACCUACUACCUCA", "pre-steady-state target cleavage rate": "0.0121 ± 0.0038"},
      {"sequence": "GGAGACCUAUCUAUACAACCUACAACGUCA", "pre-steady-state target cleavage rate": "0.0102 ± 0.004"},
      {"sequence": "GGAGACCUAUCUAAACAACCUACUUCCUCA", "pre-steady-state target cleavage rate": "0.0303 ± 0.0063"},
      {"sequence": "GGAGACCUAUCUAUUGAACCUACUACCUCA", "pre-steady-state target cleavage rate": "0.0631 ± 0.011"},
      {"sequence": "GGAGACCUAUGAAUACAACCUACUACGCUCA", "pre-steady-state target cleavage rate": "0.0107 ± 0.0039"},
      {"sequence": "GGAGACCUAUGAUAUGUUCCUAGUACCUGA", "pre-steady-state target cleavage rate": "< 0.0001"},
      {"sequence": "GGAGACCUAUCUUUACAACCUACUACCUGA", "pre-steady-state target cleavage rate": "0.0554 ± 0.012"},
      {"sequence": "GGAGACCUAUGUAAACAUCCUACUACCUCA", "pre-steady-state target cleavage rate": "0.0128 ± 0.0025"},
      {"sequence": "GGAGACCUUACUUAUCAACCUACUACCUCA", "pre-steady-state target cleavage rate": "0.0518 ± 0.014"},
      {"sequence": "GGAGACCUUUCUAUACAACCUUCUACCUCA", "pre-steady-state target cleavage rate": "0.00706 ± 0.003"},
      {"sequence": "GGAGACCUAUGAUUACAUGCUACUACCUCA", "pre-steady-state target cleavage rate": "0.00366 ± 0.0034"},
      {"sequence": "GGAGACCUUUCUAUACAACCUACUACCACA", "pre-steady-state target cleavage rate": "0.152 ± 0.018"},
      {"sequence": "GGAGACCUAUGAAUACAACCUACUACUUCA", "pre-steady-state target cleavage rate": "0.00709 ± 0.0022"},
      {"sequence": "GGAGACCUUACUUUACAACCUACAACCUCA", "pre-steady-state target cleavage rate": "0.0873 ± 0.013"},
      {"sequence": "GGAGACGAUACUAUACAACCUACAUGCUCA", "pre-steady-state target cleavage rate": "0.0563 ± 0.016"},
      {"sequence": "GGAGACCUAUGAUUACAACAUACUACCUCA", "pre-steady-state target cleavage rate": "0.00271 ± 0.0024"},
      {"sequence": "GGAGACCAUAGUAUACAACGUACUACCUCA", "pre-steady-state target cleavage rate": "0.0174 ± 0.0033"},
      {"sequence": "GGAGACCUUACUAUAGUUCCUACUACCUCA", "pre-steady-state target cleavage rate": "0.113 ± 0.0093"},
      {"sequence": "GGAGACCUUACUAUACAAACUACUACCUCA", "pre-steady-state target cleavage rate": "0.204 ± 0.014"},
      {"sequence": "GGAGACCUAACUAACAACCUACUACCUCA", "pre-steady-state target cleavage rate": "0.0182 ± 0.0067"},
      {"sequence": "GGAGACCUAUGAAUACAACGUACAACCUCA", "pre-steady-state target cleavage rate": "0.00489 ± 0.0026"},
      {"sequence": "GGAGACCUUACAAUACAACCUAGUACCUCA", "pre-steady-state target cleavage rate": "0.043 ± 0.013"},
      {"sequence": "GGAGACCUUACUAUUCAUCCUACUACCUCA", "pre-steady-state target cleavage rate": "0.231 ± 0.018"},
      {"sequence": "GGAGACCUAUGUAAACAACGUACUACCUCA", "pre-steady-state target cleavage rate": "0.0029 ± 0.002"},
      {"sequence": "GGAGACCUAUGUAUACAACCUCCUACCUCA", "pre-steady-state target cleavage rate": "0.0161 ± 0.0038"},
      {"sequence": "GGAGACCUAACAAUAGAACCUACUACCUCA", "pre-steady-state target cleavage rate": "0.0656 ± 0.012"},
      {"sequence": "GGAGACCUUACUAAACAUCCUACUACCUCA", "pre-steady-state target cleavage rate": "0.208 ± 0.017"},
      {"sequence": "GGAGACCAUACUAUACAACCUACUACCUCC [g2:g23:cont:t1C]", "pre-steady-state target cleavage rate": "0.187 ± 0.017"},
      {"sequence": "GGAGACCUAAGUAUACAACCUUCUACCUCA", "pre-steady-state target cleavage rate": "0.00652 ± 0.0032"}
    ]}
  ]
}
